Assay outcomes deposited in PubChem BioAssay by National Center for Advancing Translational Sciences (NCATS).
Hits are enriched below; roughly 4.7% of the tested compounds scored in any of these assays.
D1 antagonist = antagonists of human D1 dopamine receptor. HEK293 TREx D1 cells, calcium flux, dopamine EC80; hits give low values. activity change, negative = inhibition, % at 10 µM. hit rate 3.2% among 360,000; in the data active = activity change below about -30%; note: % is set by controls: 0 for no effect and ±100 for the full control effect
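Using tetracycline-induced force-coupled D1 Hek293 cells and a calcium dye, signals were followed for 180 s after compound, then for 180 s after EC80 dopamine, to detect inhibitors.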
D1 ag = activates the human D1 dopamine receptor | activation, % at 2 µM | hit rate 1% among 360,000 | P21728 | AID 504660 | HEK293 T-REx D1 cells, calcium flux, agonist mode; note: 0% is about no effect
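Tetracycline-induced HEK293 TREx D1 cells, force-coupled to calcium signalling, were dye-loaded with a no-wash calcium kit. Compound was pin-added after a 10 s baseline. Fluorescence was read kinetically at 1 cycle/s for 180 s, with calcium rises flagged as agonism.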
TRHR PAM = TRH receptor (human) allosteric enhancement; enhancement, % at 2 µM; TRHR cells, fluo-8 calcium fluorescence, EC20 TRH enhancement; AID 493056; hit rate 0.66% among 360,000; P34981; in the data active = enhancement above about 30%; note: 0% is about no effect
Target sequence (P34981 whole entry, looked up): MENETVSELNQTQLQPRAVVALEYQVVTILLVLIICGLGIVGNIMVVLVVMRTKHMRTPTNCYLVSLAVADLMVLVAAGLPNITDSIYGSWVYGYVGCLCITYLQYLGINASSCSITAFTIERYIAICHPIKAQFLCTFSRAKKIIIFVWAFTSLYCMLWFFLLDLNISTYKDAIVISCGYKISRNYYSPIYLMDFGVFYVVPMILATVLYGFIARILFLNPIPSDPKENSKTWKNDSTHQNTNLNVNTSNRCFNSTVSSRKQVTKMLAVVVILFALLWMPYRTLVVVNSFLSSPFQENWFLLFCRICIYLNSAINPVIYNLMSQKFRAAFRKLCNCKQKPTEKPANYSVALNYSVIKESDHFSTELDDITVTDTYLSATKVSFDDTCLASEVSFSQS
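TRHR-expressing cells loaded with fluo-8 calcium dye were read kinetically (ex 480/em 530) during compound addition, then stimulated with an EC20 of TRH (10 nM final). Enhancement of the Gq-mediated intracellular calcium response was scored.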
TRHR agonist = activates the human TRH receptor | P34981 | TRHR cells, calcium flux fluo-8, FDSS agonist mode | activation, % at 2 µM | hit rate 0.18% among 360,000; note: 0% is about no effect
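Fluo-8-loaded TRHR cells; 10 s baseline, compound added, kinetic Ca2+ fluorescence read 1/s, agonist mode.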
D1 potentiator = potentiators of human D1 dopamine receptor | potentiation, % at 10 µM | HEK293 TREx D1 cells, calcium flux, dopamine EC20 potentiation | P21728 | hit rate 0.036% among 360,000; in the data active = potentiation above about 30%; note: 0% is about no effect
An asterisk follows results filed as active; · = not tested or not shown. Cut-off read from the data, not from the text of the source, unless noted: active = activation above about 30%; inactive = the rest.

SMILES | D1 antagonist | D1 ag | TRHR PAM | TRHR agonist | D1 potentiator
Cc1cccc(C(=O)NCC(=O)N2CCN(S(=O)(=O)/C=C/c3ccccc3)CC2)c1 | -43* | 0 | -1 | -1 | -4
CC(Sc1cccc[n+]1[O-])C(=O)Nc1cccc([N+](=O)[O-])c1 (stereo unspecified) | -2 | 3 | 11 | 0 | -5
Cc1c(NC(=O)OCCNC(=O)COc2ccc(Cl)cc2Cl)sc(=S)n1C | -43* | 15 | 5 | 0 | -9
O=C(c1cccc(N2CCCC2=O)c1)N1CCN(c2ccccc2)CC1 | -31* | 1 | -1 | 1 | -3
COc1ccc(C)cc1NC(=O)C1CCCN1S(=O)(=O)c1ccccc1F (stereo unspecified) | 6 | 0 | 9 | -1 | -1
CCN(C(=O)CCS(=O)(=O)c1cc2[nH]c(=O)c(=O)[nH]c2cc1C)c1ccccc1 | -80* | 0 | 3 | 0 | -1
COc1ccccc1CNC(=O)c1ccc(CS(=O)(=O)c2ccccc2OC)o1 | -89* | 3 | -1 | 0 | -7
CCc1nn(CC(=O)NCCCN2CCOCC2)c(=O)c2cc3cc(F)ccc3n12 | -74* | 0 | -2 | 0 | -12
CC(C)(C)c1ccc(C(=O)N2CCN(S(=O)(=O)c3ccc(Br)s3)CC2)cc1 | -32* | 6 | -2 | 0 | -11
CC(C)c1ccc(NC(=O)c2cc(S(=O)(=O)NC3CCCCC3)ccc2F)cc1 | -9 | 0 | 3 | 1 | -2
N#C/C(=C\Nc1ccccc1O)c1nc2ccccc2o1 | -36* | 21 | 2 | 2 | -7
Cn1nc(-c2ccccc2)c2nc3ccccc3nc21 | 5 | 94* | 1 | 55* | 4
O=C(O)c1nn(Cc2nc3ccccc3o2)c(=O)c2ccccc12 | -77* | 3 | 2 | -2 | ·
C=C(C)Cn1c(SCC(=O)c2ccc(OC)cc2)nc2sc3c(c2c1=O)CCCC3 | -1 | 4 | 2 | -1 | 0
COc1ccc(/C=C(/C#N)C(=O)Nc2ccc(C)cc2C)cc1C(=O)O | -35* | -1 | -3 | 0 | 3
Cc1cc(C)n(CC(O)CN(c2ccccc2)S(=O)(=O)c2ccccc2)n1 (stereo unspecified) | 3 | 2 | -5 | 0 | -2
COc1ccccc1CNC(=O)C1CCCC1 | 3 | -1 | -3 | 0 | -5
Cc1cccc2c1-c1sc(C(=O)Nc3cccnc3)cc1CO2 | -22 | 1 | -10 | 0 | -19
CCC(=O)Nc1ccccc1-c1nc2ccccc2n(C(CC)C(=O)Nc2cccc(Cl)c2)c1=O (stereo unspecified) | -21 | -1 | 10 | 0 | -3
CCOC(=O)C1CCN(C(=O)CCc2nnc3ccc(N4CCC(C)CC4)nn23)CC1 | 23 | 3 | -4 | -1 | -1
O=C(CCSCc1ccc(Cl)cc1)NCc1ccc(F)cc1Cl | -33* | 10 | 1 | 1 | -3
S=C(NCc1ccco1)N1CCOCC1 | -11 | 2 | 0 | 0 | -4
COc1ccc(CC(=O)OCC(=O)Nc2cccc(Cl)c2)cc1 | 16 | 3 | 3 | 0 | -3
COCCN(C(=O)CSCC(=O)Nc1ccc(C)cc1)c1c(N)n(CC(C)C)c(=O)[nH]c1=O | -2 | 2 | -3 | 0 | ·
CCCNC(=O)c1onc(CSc2ccccn2)c1C(=O)NCCC | -38* | 2 | -3 | 0 | 1
SMILES | D1 antagonist | D1 ag | TRHR PAM | TRHR agonist | D1 potentiator
CN(C)c1ccc(/C=C/C(=O)c2c(O)c3ccccc3oc2=O)cc1 | -17 | 156* | 9 | 38* | -4
CC(C)C(=O)NNC(=O)c1csc(-c2cccs2)n1 | 2 | 1 | 32* | -1 | -2
Cc1ccccc1-n1sc2cc(F)ccc2c1=O | 2 | 32* | -9 | 2 | 0
COc1cc2cc(CN(CCN3CCCC3)C(=O)Nc3ccc(F)cc3)c(=O)[nH]c2cc1OC | 2 | 1 | 1 | 0 | -3
COc1cc2c(cc1OC)C1C/C(=N\O)C(CC(C)C)CN1CC2 (stereo unspecified) | -67* | 0 | -2 | 0 | -22
Nc1c2c(nc3ccn(Cc4ccccc4)c(=O)c13)CCC2 | -12 | 2 | 0 | 0 | -7
COc1cc(OC)c2c(-c3ccccc3)cc(=O)oc2c1C(CC(=O)N1CCN(c2ccccc2)CC1)c1ccc2c(c1)OCO2 (stereo unspecified) | 1 | 3 | -7 | 0 | 3
Cc1cc(C)cc(C(=O)n2nc(C)c(S(=O)(=O)N3CCCCCC3)c2C)c1 | -15 | 2 | 7 | 0 | 0
O=C(NC1CCCCC1)c1ccc(-c2cccc([N+](=O)[O-])c2)o1 | -1 | 4 | -8 | -1 | -3
